Among the data in PubChem BioAssay AID2015 (National Center for Advancing Translational Sciences (NCATS), 2009) are Potency values, retold here.

The list shows a part of the results. Inconclusive results are not listed. Activity calls are given as the source filed them. The call rests on the fitted dose curve; in most records, active means well fitted inhibition curve with a large enough effect; inconclusive means small, poorly fitted or top-dose-only effect; inactive means flat fitted curve, though single readings scatter.

Galactokinase (Homo sapiens), sequence (P51570 whole entry, looked up): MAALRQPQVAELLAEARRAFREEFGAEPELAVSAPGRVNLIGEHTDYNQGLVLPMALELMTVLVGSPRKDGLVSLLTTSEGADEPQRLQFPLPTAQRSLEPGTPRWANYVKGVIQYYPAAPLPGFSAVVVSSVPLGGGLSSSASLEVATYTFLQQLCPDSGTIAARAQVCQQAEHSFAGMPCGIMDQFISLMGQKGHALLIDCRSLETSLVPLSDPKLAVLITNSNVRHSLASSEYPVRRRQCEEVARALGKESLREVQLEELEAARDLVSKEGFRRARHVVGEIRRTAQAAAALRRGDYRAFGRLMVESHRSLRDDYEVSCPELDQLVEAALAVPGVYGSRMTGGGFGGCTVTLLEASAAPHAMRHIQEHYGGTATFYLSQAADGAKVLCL

The test concerns the target Galactokinase (Homo sapiens) (UniProt P51570). As to the kind of experiment: Confirmation Assay for Inhibitors of Human Galactokinase (GALK). The conditions noted are these: purified GALK, Kinase-Glo ATP depletion luminescence; series mostly up to 115 µM. The text has this:
NIH Molecular Libraries Probe Production Centers Network [MLPCN] NIH Chemical Genomics Center [NCGC] MLPCN Grant: R03 MH085689-01 Assay Submitter (PI): Kent Lai (University of Utah School of Medicine, 50 N Mario Capecchi Drive, Salt Lake City, UT 84132) NCGC Assay Overview Inherited deficiency of galactose-1-phosphate uridyltransferase (GALT) can result in a potentially lethal disorder called Classic Galactosemia (OMIM 230400). Several lines of evidence indicate that an elevated level of galactose-1-phosphate (gal-1-p), the product of galactokinase (GALK), is a major, if not sole, pathogenic mechanism in patients with classic galactosemia. Therefore, finding inhibitors of GALK is a potential novel therapy for this inherent metabolic disease and is the long term goal of this project. Active compounds observed in the qHTS GALK assay (AID: 1868) were cherry picked and re-screened for validation. GALK (provided by Kent Lai) was assayed using ATP and D-(+)-Galactose (Sigma-Aldrich cat# G0750) as substrates. Promega Kinase-Glo Plus (cat# V3774) technology was used to detect the residual ATP following kinetic reaction. Briefly, the Kinase-Glo Plus contains Ultra-Glo [1] luciferase and D-luciferin which generates a bioluminescence signal from the remaining ATP. Kinase reactions with and without GALK were used as negative and positive controls together with Protein Tyrosine Phosphatase CD45 inhibitor (EMD Bioscience cat# 540215) which is shown to inhibit GALK activity.
NCGC Assay Protocol Summary: Three uL/well of ATP-buffer solution (35 uM ATP, 20mM HEPES pH8.0, 5 mM MgCl2, 60 mM NaCl, 1 mM DTT, 0.01% BSA final concentration) was dispensed into 1536-well, assay plates (Greiner, solid white medium-binding plates) with Aurora Discovery BioRAPTR Flying Reagent Dispenser (FRD; Beckton-Dickenson). Compound and control solution (23 nL) was transferred to the assay plate using the Kalypsys 1536-pin tool apparatus. One uL/well GALK-galactose solution (5 nM GALK, 100 uM galactose, 20 mM HEPES pH8.0, 5 mM MgCl2, 60 mM NaCl, 1 mM DTT, 0.01% BSA final concentration) was then added using the FRD yielding a total kinase reaction volume of 4 uL/ well. After 1 hour of room temperature incubation, 4 uL Kinase-Glo Plus reagent was added for a final assay volume of 8 uL/well. Luminescence was detected with the ViewLux plate reader (Perkin Elmer, Waltham, MA) after 2 min incubation using a 1 sec exposure time and 2x binning.
Background: Kinase-Glo measures the ATP left after a reaction by luminescence.
For the compound `CCS(=O)(=O)C1=NSC2=NC(=O)/C(=C\c3ccc(OS(=O)(=O)c4ccccc4)cc3)C(=N)N21`, the Potency was 26.6 µM (active). With `N#C/C(=C(/O)Cc1cccc2ccccc12)c1nc2ccccc2s1`, the Potency was 33.5 µM (active). The value for `Oc1c(Cl)cc(Cl)c(Cl)c1Cc1c(O)c(Cl)cc(Cl)c1Cl` was 21.1 µM (active); that for `CCOC(=O)c1c(C)[nH]c2c1-c1ccccc1C(=O)C2=O` was 1.68 µM (active). On to `COc1cccc2cc(-c3cc(=O)oc4cc(C)c(O)cc34)oc12`, for which the Potency result was “inactive”.

For the compound `N#Cc1c(N2CCCCC2)nc(N)c2c(N)nc(SCC(=O)O)cc12`, the Potency is 21.1 µM (active).
